# Assay outcomes (PubChem)
# The list is not random: actives were taken first. Their share in the collection is about 2.4%.
# POLB inh: qHTS Assay for Inhibitors of DNA Polymerase Beta. Pol beta primer extension/strand displacement, fluorescence kinetic. hit rate 1.3% among 340,000. AID 485314, 2010. Potency, µM (titrated, usually from 114 µM), without a hit: top-dose activity change, negative = inhibition, usual class: inhibitors; further: on the % scale 0 is the no-effect control and ±100 the full control effect
#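 Enzyme-only controls used 10 nM Pol beta; buffer lacking enzyme served as negative control. Compound preincubated 15 min, then 50 nM substrate added; 0 and 10 min reads at room temperature.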
# POLI inh: qHTS for Inhibitors of Polymerase Iota. Pol iota fluorescent replication assay, 10 min. Potency, µM (titrated, usually from 115 µM), inactives show at the top dose activity, negative = inhibition, usual class: inhibitors. hit rate 1% among 390,000. AID 588590, 2011
#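 Fluorescent replication assay read twice, at 0 min and 10 min after adding 50 nM (final) substrate. Enzyme (10 nM) and compounds were first incubated 15 min at room temperature; enzyme-free buffer wells were negative controls.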
# FEN1 inh: qHTS Assay for the Inhibitors of Human Flap endonuclease 1 (FEN1). P39748. Recombinant FEN1 flap cleavage, fluorescence, 15 min. Potency, µM (series often up to 114 µM), without a hit: at the highest dose activity change, negative = inhibition, most hits filed as inhibitors. hit rate 0.35% among 390,000. AID 588795, 2011; further: on the % scale 0 is the no-effect control and ±100 the full control effect; nearly all actives have a fitted effect of over 65% in size
# Target sequence (P39748 whole entry, looked up): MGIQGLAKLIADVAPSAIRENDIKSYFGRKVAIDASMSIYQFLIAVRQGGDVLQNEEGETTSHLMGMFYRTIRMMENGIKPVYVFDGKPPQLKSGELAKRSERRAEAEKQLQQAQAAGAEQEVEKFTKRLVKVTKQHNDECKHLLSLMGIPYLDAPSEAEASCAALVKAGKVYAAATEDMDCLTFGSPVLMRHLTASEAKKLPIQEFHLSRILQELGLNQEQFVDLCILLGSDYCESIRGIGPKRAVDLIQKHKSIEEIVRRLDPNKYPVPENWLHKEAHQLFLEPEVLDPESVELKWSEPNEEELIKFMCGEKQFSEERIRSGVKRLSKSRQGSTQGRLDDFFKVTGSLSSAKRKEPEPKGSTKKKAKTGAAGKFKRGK
#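 Reaction started by adding substrate (50 nM final) to 10 nM enzyme after 15 min room-temperature compound preincubation. Reads at 0 and 15 min, with data normalized and fitted to a four-parameter Hill equation.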
# POLK inh: qHTS for Inhibitors of Polymerase Kappa. purified Pol kappa, fluorescent DNA synthesis assay, 10 min. Potency, µM (titrated, usually from 107 µM), without a hit: at the top dose activity, negative = inhibition, actives largely listed as inhibitors. hit rate 0.53% among 400,000. AID 588579, 2011; further: on the % scale 0 is the no-effect control and ±100 the full control effect
#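 Enzyme at 10 nM met test compounds for 15 min at room temperature. Substrate addition (50 nM final) began the reaction, which was monitored by fluorescence at 0 and 10 min.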
# POLH inh: qHTS for Inhibitors of Polymerase Eta; DNA polymerase eta (Homo sapiens), Q9Y253; AID 588591, 2011; hit rate 1.2% among 390,000; Potency, µM (doses to about 114 µM), for inactives: top-dose activity change, negative = inhibition, usual class: inhibitors; recombinant Pol eta, fluorescent DNA replication assay; further: on the % scale 0 is the no-effect control and ±100 the full control effect
#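 Pol eta (10 nM) was preincubated with compounds for 15 min at room temperature, after which fluorescent replication substrate (50 nM final) was added to start the reaction. Fluorescence was read kinetically at 0 and 10 min.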
# WRN inhibitor: qHTS for Inhibitors of WRN Helicase; WRN helicase unwinding, fluorescent forked duplex, kinetic; hit rate 0.46% among 360,000; Potency, µM (top dose mostly 114 µM), for the others: at the highest dose activity change, negative = inhibition, actives largely listed as inhibitors; Bifunctional 3'-5' exonuclease/ATP-dependent helicase WRN (Homo sapiens), Q14191; further: on the % scale 0 is the no-effect control and ±100 the full control effect; nearly all actives have a fitted effect of over 55% in size
#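 Primary qHTS, 1536-well format. 20 nM WRN + compound, 15 min RT; start with 100 nM forked fluorophore/quencher duplex, 2 mM ATP (final); kinetic read ex 525/em 598 nm.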
# * marks the source's active call; other numbers are inactive results; u = inconclusive; x = not tested or not shown; ! = not active in a repeat; [ ] = dose if it differs, or a comment. The call rests on the fitted dose curve; in most records, active means well fitted curve in the direction sought with a large enough effect; inconclusive means small, poorly fitted or top-dose-only effect, or another doubt; inactive means no such curve, though single readings can be large; an effect the other way counts as inactive or inconclusive. Potency means the concentration at half of the fitted maximal effect.
SMILES,POLB inh,POLI inh,FEN1 inh,POLK inh,POLH inh,WRN inhibitor
O=C(c1cccs1)N1CCN(Cc2cccnc2)CC1,26%,0%,6%,-12%,22µM*,4%
Cc1cc(C(=O)C(=O)Nc2nncs2)c(C)n1-c1ccc(Cl)cc1,u,-25%,7%,-18%,u,x
COc1ccc(/C=C2\SC(=S)N(CCCC(=O)Nc3ccc(O)cc3)C2=O)cc1,-1%,7%,6%,8%,17%,-7%
S=c1nc(C2CC2)[nH]c2ccccc12,u,u,-4%,-32%,25µM*,-23%[57.1 µM]
O=C(C1Cc2ccccc2CN1S(=O)(=O)c1ccc(F)cc1)N1CCOCC1 (stereo unspecified),10%,21%,11%,-3%,-2%,4%
C=C1c2cccc(O)c2C(O)=C2C(=O)[C@]3(O)C(O)=C(C(N)=O)C(=O)C(N(C)C)C3C(O)C12 (stereo partly specified),x,x,x,4µM*,x,x
CC[C@H](C)[C@H](NC(=O)[C@H](C)NC(=O)CNC(=O)[C@H](CCCCN)NC(=O)[C@H](CC(N)=O)NC(=O)[C@H](CO)NC(=O)CN)C(=O)N[C@H](C(=O)NCC(=O)N[C@@H](CC(C)C)C(=O)N[C@@H](CCSC)C(=O)O)[C@@H](C)CC,x,x,x,2%[60.1 µM],x,x
Cc1occc1C(=O)NCc1cccc(CNC(=O)c2ccoc2C)c1,22µM*,16µM*,u,32µM*,3.5µM*,40µM*
O=C(N/N=C/c1ccc(OC(=O)c2cccs2)cc1)c1cccc(F)c1,8.9µM*,-15%[58.9 µM],-7%,-24%,-26%,-18%
COc1cccc(C(=O)NCCSc2c(-c3ccc(F)cc3)[nH]c3ccccc23)c1OC,-1%,-5%,4%,-7%,-16%,x
CCn1c(SC(C)C(=O)Nc2ccc(C)cc2)nnc1-c1ccccc1 (stereo unspecified),x,-4%,0%,10%,x,x
Cc1cccc(CNC(=O)c2ccc(NC(=O)N3CC(C)Sc4ccccc43)cc2)c1 (stereo unspecified),3%,5%,15%,-3%,-1%,x
CCOC(=O)c1ccc(NC(=O)CSc2nnc(-c3ccncc3)n2-c2ccccc2)cc1,2.2µM*,-19%,-3%,-10%[60.1 µM],0%,x
CCCCC1=CC2=C(c3ccco3)C(=O)C(C)(OC(=O)c3ccc(OC)cc3)C(=O)C2=CN1C1CCCCC1 (stereo unspecified),u,39%,-6%,-21%,-1%,3%
O=C(/C=C/c1ccco1)N1CCN(S(=O)(=O)c2cccs2)CC1,50µM*,40µM*,-2%,-13%,u,-1%[11.6 µM]
COc1cc(-c2cnc3c(NC=O)cc(-c4cccc(C(=O)NCCN(C)C)c4)cn23)cc(OC)c1OC,x,x,x,x,x,20µM*
CC(C)(C)C1=CC(=O)C(=O)C(C(C)(C)C)=C1,7%,6%,71µM*,-8%,-24%,-14%
O=C(COc1ccc(F)cc1)Nc1ccc(S(=O)(=O)N(Cc2ccccc2)c2ccccc2)cc1,0%,23%,12%,6%,-18%,x
Cc1ccc(-c2nc(N/N=C/c3ccncc3)c3ccccc3n2)cc1,u,u,-1%,-17%,45µM*,-29%[57.1 µM]
Cc1ccc(NC(=O)/C(C#N)=C/c2ccc(C)o2)cc1,-6%,-2%,2%,-10%,x,x
Cc1ccc(CNC(=O)CCc2nnc3ccc(N4CCC5(CC4)OCCO5)nn23)cc1,14%,u,-7%,79µM*,-13%,4%[11.6 µM]
COc1ccc(/C=N/NC(=O)c2cc(-c3cccn3C)n[nH]2)cc1OC,8.9µM*,u,u,u,u,-7%[11.6 µM]
Cc1cnc2ccccc2c1/C=C/c1ccc(N)cc1,x,-4%,-24%,-17%,x,x
CC(=O)C1=C(c2ccccc2)NC(=O)NC1c1ccc(O)c(O)c1 (stereo unspecified),4µM*,40µM*,-17%,79µM*,u,-14%
Cc1ccc(-c2csc(NC(=S)NC(=O)/C=C/c3ccco3)n2)cc1,4%,50µM*,-16%,u,-3%,-22%
SMILES,POLB inh,POLI inh,FEN1 inh,POLK inh,POLH inh,WRN inhibitor
CC(Cc1c[nH]c2ccccc12)C(=O)O (stereo unspecified),7.1µM*,10%,14%,u,3%,-5%[11.6 µM]
O=C1C(Cl)=C(N2CCCCC2)C(=O)C(Cl)=C1c1cnc(N2CCCCC2)s1,5.6µM*,u,-2%,-36%,u,u
COc1cccc(C(=O)/C=C/Nc2ccc(S(=O)(=O)Nc3cnc4ccccc4n3)cc2)c1,3%,u,1%,-14%,16µM*,u
C[C@]12CC[C@@H](O)C[C@@H]1CC[C@@H]1[C@@H]2CC[C@]2(C)C=CC[C@@H]12,x,x,x,4%[19.4 µM],x,x
O=C1CCC/C1=C/Nc1ccc2c(c1)OCO2,25µM*,22%,-13%,-3%,5%,-6%
N#C/C(=C\c1ccc(O)c(O)c1)C(=O)NCCc1ccccc1,-2%[57.1 µM],u,u,u,8.9µM*,7%
CCCCn1c(NC(=O)c2ccco2)c(S(=O)(=O)c2ccc(C)cc2)c2nc3ccccc3nc21,u,43%,-26%,-9%,-24%,u
CCOC(=O)c1cccc(NC(=O)c2cc(CN3CCOCC3)on2)c1,28%,17%,0%,6%,-12%,x
CNC(=O)C1(C(F)(F)F)CC(CCCO)CCCO1 (stereo unspecified),x,-10%,2%,-22%,x,x
CCn1c(SCC(=O)Nc2ccc3c(c2)c2ccccc2n3CC)nnc1-c1ccco1,2%,u,50µM*,35µM*,25µM*,185%
Cc1ccc2c(Br)cc(Br)c(O)c2n1,x,x,x,-4%[19.4 µM],x,x
O=S(=O)(c1cccc(C(F)(F)F)c1)N1CCN(c2nc(-c3ccccc3)nc3ccccc23)CC1,x,-25%,7%,-6%,x,x
Cc1nn(CCCC(=O)NCc2ccccc2)c(=O)c2c1sc1ccccc12,79µM*,u,u,u,x,x
O=C1C=C(O)c2cccc(O)c2C1=O,20µM*,u,u,u,35µM*,-25%
Cc1cc(Cl)ccc1N=c1ssnc1Cl,10%,u,1%,0%,-18%,50µM*
CCCSc1nc2sc3c(c2c(=O)[nH]1)CCN(Cc1ccccc1)C3,40µM*,12%,7%,-15%,u,-5%
CCCN1C(=O)CN(C2CCCCCC2)C(=O)C1c1ccc(OCC)c(OC)c1 (stereo unspecified),-11%,-1%,11%,-8%[60.1 µM],-12%,x
CN1CCCc2ccccc21,x,5%,-13%,-7%,x,x
COc1ccc2nc(-c3ccccc3)cc(C(=O)OCC(=O)N3CC(C)OC(C)C3)c2c1 (stereo unspecified),x,u,u,-26%,79µM*,-3%[11.6 µM]
Oc1ccc(-c2nc3ccccc3s2)c(O)c1,-23%,-28%,0%,-7%,-19%,9%
OC1OC[C@@H](O)[C@@H](O)[C@@H]1O (stereo partly specified),x,x,x,11%[60.1 µM],x,x
Cc1ccc(/C=C/C(=O)OCC(=O)c2ccc3c(c2)NC(=O)CO3)o1,x,4%,-16%,3%,-3%,-6%
